# Source: PubChem
# Most compounds without a hit are left out; they make up all but 5.4% or so of the library.
# SKKanGAS inh – S. pyogenes SKKanGAS growth inhibitors in kanamycin, primary screen, streptokinase expression inhibitor project, SKKanGAS strain, BacTiter-Glo luminescence. 6 h. inhibition, % at 7.5 µM. 1.3% of 300,000 active;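 active = mean replicate score, as percent of positive control median, at least 50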;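 note: strain carries kanamycin resistance gene driven by streptokinase promoter and grows in 40 µg/ml kanamycin; loss of luminescence reflects streptokinase promoter inhibition or plain growth inhibition; 0% = median of DMSO wells and 100% = positive control at its reference dose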
# CSC inhib – cancer stem cell viability inhibitors, primary screen, luminescence | cancer stem cell-like cells viability | inhibition, % at 7.5 µM | 1.1% of 300,000 active; in the data active = inhibition above about 75%; tested in HMLE shEcad cells
# MPTP inh – mitochondrial permeability transition pore inhibitors, primary screen, biochemical, isolated mouse mitochondria, absorbance; Ca2+ swelling absorbance, 30 min; inhibition, % at 10 µM; 1.4% of 360,000 active; AID 602449, 2012;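 active = inhibition of 50% or more, scaled per plate between neutral and stimulator controls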;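 note: 0% = DMSO wells given calcium and 100% = 1 mM EGTA wells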
# Beta cell apopt – inhibitors of cytokine-induced beta cell apoptosis, primary screen, luminescence. INS-1E cytokine-induced death, ATP luminescence, 48 h; percent of positive-control rescue, neutral wells zero. protection from apoptosis, % (test concentration not listed). 0.8% of 300,000 active. AID 435005, 2010;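 active = Every replicate reaches about 75%, or at least half do and their mean reaches it too, limit read from the data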;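 note: 0% = cytokine-treated negative control wells and 100% = positive control rescue; higher means more ATP so stronger rescue from cytokine killing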
# Calb FLC – C. albicans growth inhibition with fluconazole, primary screen, CaCi-2 strain, Alamar Blue fluorescence. growth inhibition, % (concentration not given with the values). AID 1979, 2009. C. albicans CaCi-2 (fluconazole-resistant clinical isolate) + fluconazole, 48 h. 0.57% of 300,000 active;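 active = growth inhibition above about 58% in most replicates, limit read from the data, passing the limit was not always enough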;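 note: all wells also contain fluconazole at 8 µg/ml as a sub-toxic cotreatment; 0% = median of DMSO wells and 100% = median of geldanamycin control wells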
# Mdm2-MdmX inh – inhibitors of human Mdm2-MdmX association, primary screen, cell-based, luminescence, split luciferase, SaOS-2, uHTS | Protein Mdm4 (Homo sapiens) + E3 ubiquitin-protein ligase Mdm2 (Homo sapiens), … | SaOS-2 split-luciferase Mdm2/MdmX complementation | inhibition, % at 8 µM | 3% of 330,000 active | AID 485346, 2010;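 active = inhibition of at least 50% at 8 µM in the primary screen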
# Mdm2 MdmX conf – Mdm2-MdmX complex disruptors, retested hits, confirmation, luminescence, single concentration; shares compounds with Mdm2-MdmX inh; Mdm2-MdmX binding, luminescent assay; inhibition, % at 8 µM; 55% of 10,000 active; AID 489028, 2010; in the data active = inhibition above about 40%
# Full FLuc ctr – full-length luciferase signal inhibition, confirmation, counter-screen for Mdm2/MdmX interaction inhibitor project, cell-based, single concentration, SaOS-2 | SaOS-2 full-length luciferase counterscreen, luminescence | 77% of 6,200 active | inhibition, % at 8 µM | AID 504607, 2011 | shares compounds with Mdm2-MdmX inh;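 active = mean inhibition at 8 µM reaching about 37%, which flags the compound as non-specific, limit read from the data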;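 note: p53-null SaOS-2 cells with luciferase driven by a doxycycline-inducible promoter; compound on cells about two nights before reading with doxycycline added after day one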
# * marks the source's active call; other numbers are inactive results; · = no result given.
SMILES,SKKanGAS inh,CSC inhib,MPTP inh,Beta cell apopt,Calb FLC,Mdm2-MdmX inh,Mdm2 MdmX conf,others
COc1cc(NC(=O)c2ccno2)cc(C(=O)Nc2cccc(C(F)(F)F)c2)c1,6,11,35,4,23,34,·,
COc1ccccc1/C=C/CN1CCC(Oc2ccc(C(=O)N3CCCCC3)cc2)CC1,-2,11,1,4,-1,37,·,
COC(=O)c1sc2nc(CSc3ccc(Br)cc3)[nH]c(=O)c2c1C,12,19,11,-12,13,6,·,
CN1CCN(C(=O)c2ccc3c(c2)N(C)C(=O)/C(=C/c2cccc(Cl)c2)S3)CC1,37,-15,-3,-5,19,46,·,
Cc1ccc(S(=O)(=O)N/N=C\c2cn(CC(N)=O)c3ccccc23)cc1C,1,-7,-1,-4,1,52*,28,
O=C(CCS(=O)(=O)c1ccccc1)Nc1nc(-c2ccccn2)cs1,-8,47,-3,10,-4,70*,35,Full FLuc ctr=48*
O=C(CSCc1cccc(Br)c1)N=Nc1c(O)[nH]c2ccccc12,2,-8,6,-5,33,-5,·,
O=C1C(SCCO)=C(SCCO)C(=O)c2ccccc21,·,102*,5,99*,·,82*,75*,Full FLuc ctr=21
COc1ccccc1CNC1CCCc2ccccc21 (stereo unspecified),1,-11,1,-12,3,0,·,
O=C(N=NC(=O)c1ccco1)c1ccc2c(O)n(N3C(=O)c4ccccc4C3=O)c(O)c2c1,-4,5,5,-5,-6,-11,·,
O=[N+]([O-])c1cccc(/C=N/Nc2cc(Cl)nc(-c3ccccc3)n2)c1,39,0,6,14,4,66*,10,
Cc1cc2c(cc1[N+](=O)[O-])NC(CNC(C)C)CC2 (stereo unspecified),2,12,-2,3,-7,16,·,
COc1cccc(C2NC(=S)NC(C)=C2C(=O)c2ccccc2)c1OC (stereo unspecified),1,3,-1,5,6,51*,49*,Full FLuc ctr=78*
CCN1CSC(=S)N(Cc2ccccc2)C1,-1,18,0,-8,6,40,·,
Cc1cccc(N2CCN(C(=O)Cc3cn(C)c4ccccc34)CC2)c1C,2,33,0,·,2,53*,43*,Full FLuc ctr=55*
N#C/C(=C\c1ccc(OCc2ccccc2)cc1)C(=O)Nc1ccc(C(=O)O)cc1,1,-12,·,6,-6,-28,·,
Cc1ccc2nc(NC(=O)c3cccc(-c4cc5ccccc5oc4=O)c3)sc2c1,3,99*,·,56,1,81*,68*,Full FLuc ctr=105*
O=C(c1cc(-c2cccc(O)c2)on1)N1CCN(C(c2ccccc2)c2ccccc2)CC1,30,144*,3,81*,-2,50,13,
C/C(=N\Nc1cc(C)nc(-c2ccccc2O)n1)c1ccccc1,23,-1,1,·,-3,25,·,
CC(C)(C)C(=O)/C(=C\c1ccc([N+](=O)[O-])cc1)n1cncn1,-7,119*,·,112*,107*,99*,100*,Full FLuc ctr=2
CC1CCCN(c2ncnc3c2cnn3-c2ccccc2)C1 (stereo unspecified),-7,43,2,6,-5,52*,52*,Full FLuc ctr=192*
Cc1ccc(C(=O)CCC(=O)N2CCN(C(=O)c3ccco3)CC2)cc1,-21,13,0,3,3,-6,·,
COc1ccc(-c2cc(=O)oc3cc(OC(=O)C4CCCCC4)c(Cl)cc23)cc1,20,0,7,-10,62,75*,84*,Full FLuc ctr=52*
